# Source: the supplement of paper PMC3334620
# In all, about 33,000 sequences were measured (“E-score (-0.5 to 0.5)”: median about -0.032, highest 2% from about 0.36 on). The list comes from a sample in which the highest values are over-represented; it also holds similar and randomly drawn sequences.
# Biological target: T1, Sko1 (UniProt Q02100)
# T1 sequence: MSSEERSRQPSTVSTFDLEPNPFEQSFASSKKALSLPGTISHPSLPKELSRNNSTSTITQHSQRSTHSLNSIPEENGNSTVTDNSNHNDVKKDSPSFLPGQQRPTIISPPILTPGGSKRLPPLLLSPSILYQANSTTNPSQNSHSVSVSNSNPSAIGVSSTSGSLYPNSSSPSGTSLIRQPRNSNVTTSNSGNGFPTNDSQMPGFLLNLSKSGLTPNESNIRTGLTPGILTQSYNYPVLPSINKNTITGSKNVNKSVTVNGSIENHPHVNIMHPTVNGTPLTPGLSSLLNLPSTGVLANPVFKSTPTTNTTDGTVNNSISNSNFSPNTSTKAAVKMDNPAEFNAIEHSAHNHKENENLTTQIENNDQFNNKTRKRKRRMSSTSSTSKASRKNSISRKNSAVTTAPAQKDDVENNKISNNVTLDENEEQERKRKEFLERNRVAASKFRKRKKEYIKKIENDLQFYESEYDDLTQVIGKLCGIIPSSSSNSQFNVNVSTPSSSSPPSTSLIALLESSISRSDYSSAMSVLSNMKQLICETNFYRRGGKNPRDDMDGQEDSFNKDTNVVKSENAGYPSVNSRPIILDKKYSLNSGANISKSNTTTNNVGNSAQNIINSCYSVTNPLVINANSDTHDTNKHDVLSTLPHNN
# Test: PBM E-score (8-mer binding enrichment) (E-score (-0.5 to 0.5)); higher = stronger / more preferred TF binding
# Conditions: protein concentration: 200 nM; construct: GST-full length
# Description: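 Universal 'all 10-mer' protein binding microarrays (Agilent AMADID 015681) probed with GST-tagged S. cerevisiae TFs (full-length or DBD) made by in vitro transcription/translation (PURExpress), about 100-200 nM. Bound TF was detected with fluorescent anti-GST. Each ungapped 8-mer (which stands for itself and its reverse complement) is scored by the PBM enrichment score (E-score), a modified Wilcoxon-Mann-Whitney statistic from -0.5 to +0.5, computed with the Universal PBM Analysis Suite. Scale: above 0.35 generally sequence-specific binding.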
row,Sequence,PBM E-score
1,CCGCCATC,-0.29
2,GTACGGAC,-0.0428
3,GATCAGCA,-0.0416
4,ACGTAACT,0.459
5,ATGCGTCG,0.0928
6,CTACGGAA,0.157
7,CCGCGTCC,-0.00078
8,AGGTAGGG,-0.137
9,ACCGCATC,-0.161
10,CTCATAGA,0.00332
11,ATGTCGTG,0.239
12,GGCTCACA,-0.118
13,ACGTTGTG,0.311
14,CGCTTAAA,0.0298
15,ACGTAAGC,0.455
16,CGCGTCAG,0.222
17,GCCGTAGC,-0.328
18,TGGTGCAA,-0.0842
19,AAAGTATT,0.0493
20,CTAACTTA,0.00938
21,AGTATTAG,0.00871
22,CATATGAC,0.404
23,AAAACGTT,0.207
24,ACTAATGG,0.00996
25,ATCTTGGC,-0.119

row,Sequence,PBM E-score
1,AAGAGAAC,0.0447
2,CATCATCG,0.347
3,ACTAGAGA,-0.0523
4,GATATGAC,0.326
5,ACACTAAT,0.119
6,CCAAAACG,0.171
7,GACGTAGA,0.42
8,ATCCACGC,-0.0735
9,GCTCGTCA,0.351
10,CGAACGTA,0.361
11,ACGTCTCG,0.24
12,ACGTACCG,0.372
13,AGACGTAT,0.441
14,ACCTTCGT,0.0282
15,ACCAACAA,0.147
16,GACGTGAC,0.432
17,ACGTATCA,0.438
18,GCTACGGA,-0.0597
19,CCGTATAG,-0.115
20,ACGTCGCG,0.356
21,CGACGCCA,0.174
22,ACCGCCGT,-0.264
23,AATGACAG,0.0139
24,AGAACCAG,-0.306
25,ATTTCGTA,0.372

row,Sequence,PBM E-score
1,CTGAAAGA,-0.0455
2,CCACTCAG,-0.212
3,CACGTGTC,0.357
4,AATGATGT,0.427
5,ATGACGGC,0.285
6,CCTTTTAC,-0.0204
7,AATTACCC,0.0055
8,GTGCGTTA,0.259
9,CGTGGGAA,0.00507
10,ATGGGGCA,-0.185
11,CCTATACC,-0.227
12,AACAGTGG,-0.244
13,AAGCACGT,0.389
14,CGTCAGTA,0.327
15,ACCCACGT,0.374
16,CCATTACC,-0.148
17,ATGATGCC,0.244
18,GATGCGTA,0.272
19,AAGTGACC,-0.141
20,ACCTCCAA,-0.189
21,ACGTCTGA,0.339
22,ACATCAAG,0.242
23,GACGTATA,0.453
24,CGCGTCAC,0.41
25,CTAATTGC,0.104

row,Sequence,PBM E-score
1,GATAGAGA,-0.084
2,ATACGTCC,0.369
3,GTAGAGGA,-0.194
4,CGACGTCG,0.209
5,GCACTTAA,0.109
6,AGTTGAAT,0.135
7,CTAACGAA,0.0318
8,GGAGCTAC,-0.112
9,GCGTACTA,0.232
10,ATGCTAAT,0.209
11,CCCTAAAG,-0.213
12,AACGCAAC,0.289
13,CAGGCTCC,-0.335
14,ACCATTAG,0.0481
15,CCGTACAG,-0.22
16,CGCGTAGA,0.0669
17,CCGTAGGA,-0.29
18,AATTTACG,0.332
19,AGGAGTGA,0.0137
20,TAATGCAA,0.0655
21,ACCCTGAA,-0.0751
22,ATCGGCCC,-0.133
23,TCGTGTAA,0.116
24,ATACGCGC,0.188
25,AGTCACGA,0.103

row,Sequence,PBM E-score
1,ACTCTTCC,-0.0697
2,ACTACGCA,0.367
3,GTGACAAA,0.167
4,ATTACGTC,0.492
5,AGTACATA,0.00479
6,GTAACTGA,0.126
7,CCCATCGC,-0.232
8,ACGTTTTA,0.364
9,AGACGTAG,0.382
10,CCGTACCC,-0.335
11,AATACGGC,0.0384
12,ATTGTTAC,0.362
13,ACTTAGCG,0.0634
14,ACGTCAAT,0.46
15,GCACCCGC,-0.0958
16,CACGCAAA,0.26
17,ACGTAGGG,0.425
18,ACCGTAAA,0.206
19,AAATCATA,0.204
20,TAGTTCAA,0.0959
21,GGGGCGGA,-0.338
22,CGATGGAA,0.106
23,CAGTAAGA,0.0474
24,CGTCACCA,0.447
25,ACCTACGG,-0.217

row,Sequence,PBM E-score
1,ACGCGGAA,0.0704
2,CTGTTCGA,-0.13
3,AGTGCGTG,0.152
4,TATGACCA,0.178
5,CCGCTTCC,-0.273
6,CCGAGATC,-0.237
7,AAGATATT,0.0367
8,ACACGTCA,0.489
9,CACACGTG,0.386
10,GCCCGTCA,-0.00134
11,TCCTTGCA,-0.292
12,CATTTAAA,0.178
13,GCGGGTAC,-0.0713
14,CGTCTGCC,-0.00999
15,ACGTAGAG,0.387
16,GCGATGAC,0.374
17,TCCCGTCA,0.218
18,AAATTCGT,0.339
19,GGTCGTCA,0.38
20,GGACTCGA,-0.342
21,CGCGTAAA,0.311
22,CAGATGAC,0.37
23,CCAGTACG,0.215
24,GCGTACCC,-0.00205
25,AAGAAAGG,0.00665

row,Sequence,PBM E-score
1,CAGCTCAG,-0.0505
2,GCCTCAAC,-0.175
3,CCGTATAA,0.0514
4,CAGGTAAC,-0.118
5,AGTCTTAA,-0.164
6,GGTAACCA,-0.101
7,CGTCAACG,0.389
8,CTGTATGA,-0.0143
9,ATGCAAAA,0.116
10,AAAGACGG,-0.111
11,GTGAATGA,0.231
12,ACGTCACT,0.489
13,CGCACGTA,0.408
14,AAGTCGTG,0.00032
15,ATGTCACA,0.324
16,CAAGTATG,0.0253
17,AACGGAGT,-0.09
18,ACACTACG,0.368
19,GAGAGCCA,-0.118
20,GGTAAACA,0.136
21,CCTACGGC,-0.34
22,CATCCTGA,0.0812
